From PubChem BioAssay (Tox21)
Inconclusive results are not listed. Activity calls are given as the source filed them. Calls follow the shape of the dose curve; as a rule, active = well fitted curve in the direction sought with a large enough effect in the repeat runs; inconclusive = weak or mixed curves; inactive = no such curve, though single readings can be large; an effect the other way counts as inactive or inconclusive.

Tests used:
[1] = qHTS RealTime-Glo MT Cell Viability Assay in HEK293 cells - 16 hour (AID 1224872); also: top concentration of the series differs between compounds; nearly all actives have a fitted effect of over 50% in size
Procedure, shortened: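 Cells + reagent dispensed (600 cells/well, HEK293) → 5 h at 37 C/5% CO2 → 23 nL compound in DMSO pinned → 40 h at 37 C → luminescence read at 0, 8, 16, 24, 32, 40 h.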

[2] = qHTS RealTime-Glo MT Cell Viability Assay in HepG2 cells - 8 hour (AID 1224873); also: nearly all actives have a fitted effect of over 55% in size
Procedure, shortened: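 Real-time viability: cells seeded at 600 per well together with NanoLuc and cell-permeant prosubstrate, compounds added after 5 h incubation. Luminescence tracked at 0, 8, 16, 24, 32 and 40 h of exposure.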

[3] = qHTS RealTime-Glo MT Cell Viability Assay in HEK293 cells - 40 hour (AID 1224874); settings: RealTime-Glo luminescence; max response: hits give low values; also: nearly all actives have a fitted effect of over 50% in size
Procedure, shortened: (§1)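 HEK293 cells mixed with RealTime-Glo reagents (NanoLuc plus cell-permeant prosubstrate) at 600 cells/well, preincubated 5 h at 37 C/5% CO2, then given 23 nL compound in DMSO. Nonlytic luminescence from viable cells was read at 0, 8, 16, 24, 32 and 40 h.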

[4] = A CellTox Green Cytotoxicity Assay to monitor cytotoxicity in HEK293 cells - 24 hour (AID 1224875); also: series mostly up to about 77 µM; nearly all actives have a fitted effect of over 45% in size
Procedure, shortened: (§2)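 HEK293 cells premixed with CellTox Green dye were seeded at 600 cells/well and left 5 h at 37 C/5% CO2 before pin transfer of 23 nL compound in DMSO. Fluorescence from dye bound to dead-cell DNA was read during 40 h treatment.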

[5] = A CellTox Green Cytotoxicity Assay to monitor cytotoxicity in HepG2 cells - 16 hour (AID 1224876); also: nearly all actives have a fitted effect of over 45% in size
Procedure, shortened: (§3)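 HepG2 cells were seeded together with the CellTox Green dye at 600 cells/well, left 5 h at 37 C/5% CO2, then given compounds in DMSO. Fluorescence from dye bound to dead-cell DNA was read repeatedly over 40 h of treatment at 37 C.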

[6] = qHTS RealTime-Glo MT Cell Viability Assay in HepG2 cells - 32 hour (AID 1224877); also: nearly all actives have a fitted effect of over 55% in size
Procedure, shortened: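 Real-time, nonlytic viability: 600 HepG2 cells/well mixed with NanoLuc enzyme plus prosubstrate; 5 h settle, compound (DMSO) added by pintool; luminescence monitored over 40 h at 37 C.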

[7] = A CellTox Green Cytotoxicity Assay to monitor cytotoxicity in HepG2 cells - 24 hour (AID 1224878); also: nearly all actives have a fitted effect of over 45% in size
Procedure, shortened: as §3

[8] = A CellTox Green Cytotoxicity Assay to monitor cytotoxicity in HepG2 cells - 40 hour (AID 1224879); also: nearly all actives have a fitted effect of over 40% in size
Procedure, shortened: as §3

[9] = qHTS RealTime-Glo MT Cell Viability Assay in HEK293 cells - 0 hour (AID 1224880); also: top concentration of the series differs between compounds; nearly all actives have a fitted effect of over 45% in size
Procedure, shortened: as §1

[10] = A CellTox Green Cytotoxicity Assay to monitor cytotoxicity in HEK293 cells - 32 hour (AID 1224881); also: nearly all actives have a fitted effect of over 40% in size
Procedure, shortened: as §2
% is scaled to controls: 0 for no effect and ±100 for the full control effect.

O=CN(CCO)CCO
inactive: Potency [1] | outcome [2] | max response [3] -0.597% | outcome [4] | outcome [5] | Potency [6] | outcome [7] | Potency [8] | Potency [9] | outcome [10]

NS(=O)(=O)Cc1noc2ccccc12
inactive: Potency [1] | outcome [2] | max response [3] 1.21% | outcome [4] | outcome [5] | Potency [6] | outcome [7] | Potency [8] | Potency [9] | outcome [10]

O=Cc1cccc(Br)c1
inactive: Potency [1] | outcome [2] | max response [3] 4.64% | outcome [4] | outcome [5] | Potency [6] | outcome [7] | Potency [8] | Potency [9] | outcome [10]

O=C(O)CNC(=O)c1ccc(CO)o1
inactive: Potency [1] | outcome [2] | max response [3] 3.96% | outcome [4] | outcome [5] | Potency [6] | outcome [7] | Potency [8] | Potency [9]

CC(C)(C)c1ccc(-c2ccc(C(C)(C)C)cc2)cc1
inactive: Potency [1] | outcome [2] | max response [3] -2.15% | outcome [4] | outcome [5] | Potency [6] | outcome [7] | Potency [8] | Potency [9]

CCN1CCOCC1
inactive: Potency [1] | outcome [2] | max response [3] -0.712% | outcome [4] | outcome [5] | Potency [6] | outcome [7] | Potency [8] | Potency [9]

CC(C)(C)C(=O)Oc1ccc(S(=O)(=O)Nc2ccccc2C(=O)NCC(=O)O)cc1
inactive: Potency [1] | outcome [2] | max response [3] 7.92% | outcome [4] | outcome [5] | Potency [6] | outcome [7] | Potency [8] | Potency [9] | outcome [10]

C1CCC2(CCCCO2)OC1
inactive: Potency [1] | outcome [2] | max response [3] -6.53% | outcome [4] | outcome [5] | Potency [6] | outcome [7] | Potency [8] | Potency [9] | outcome [10]

CCNS(=O)(=O)c1ccc(C)cc1
inactive: Potency [1] | outcome [2] | max response [3] 0.516% | outcome [4] | outcome [5] | Potency [6] | outcome [7] | Potency [8] | Potency [9]

Cc1coc2ccccc2c1=O
inactive: Potency [1] | outcome [2] | max response [3] -0.146% | outcome [4] | outcome [5] | Potency [6] | outcome [7] | Potency [8] | Potency [9]

CC(C)(C#N)Nc1nc(Cl)nc(NC2CC2)n1
inactive: Potency [1] | outcome [2] | max response [3] 1.79% | outcome [4] | outcome [5] | Potency [6] | outcome [7] | Potency [8] | Potency [9]

C[C@H]1[C@H](NC(=O)/C(=N/OC(C)(C)C(=O)O)c2csc(N)n2)C(=O)N1S(=O)(=O)O (stereo in doubt)
inactive: Potency [1] | outcome [2] | max response [3] 5.51% | outcome [4] | outcome [5] | Potency [6] | outcome [7] | Potency [8] | Potency [9]

CCC1C(=O)OCC1Cc1cncn1C (stereo unspecified)
inactive: Potency [1] | outcome [2] | max response [3] 0.511% | outcome [4] | outcome [5] | Potency [6] | outcome [7] | Potency [8] | Potency [9] | outcome [10]

Cc1ncc(COP(=O)(O)O)c(C=O)c1O
inactive: Potency [1] | outcome [2] | max response [3] -0.601% | outcome [4] | outcome [5] | Potency [6] | outcome [7] | Potency [8] | Potency [9] | outcome [10]

CC(=O)C1CCCCC1=O (stereo unspecified)
inactive: Potency [1] | outcome [2] | max response [3] 15.3% | outcome [4] | outcome [5] | Potency [6] | outcome [7] | Potency [8] | Potency [9] | outcome [10]

CC1(C)[C@@H]2CC[C@@]1(C)[C@H](O)C2
inactive: Potency [1] | outcome [2] | max response [3] 2.75% | outcome [4] | outcome [5] | Potency [6] | outcome [7] | Potency [8] | Potency [9]

NC(N)=NCCN1CCCCCCC1
inactive: activity change, negative = cytotoxicity [1] -1.96% [at 0.29 µM] | viability change, negative = cytotoxic [2] 0.369% [at 0.29 µM] | max response [3] -2.62% | activity change [4] 3.96% [at 0.29 µM] | cytotoxicity increase [5] -11.2% [at 0.29 µM] | activity change, negative = cytotoxic [6] 0.55% [at 0.29 µM] | cytotoxicity [7] -13.4% [at 0.29 µM] | cytotoxicity increase [8] -13% [at 0.29 µM] | activity change, negative = cytotoxicity [9] -7.81% [at 0.29 µM] | cytotoxicity increase [10] 2.16% [at 0.29 µM]

c1ccc2sc(SN3CCOCC3)nc2c1
inactive: Potency [1] | outcome [2] | max response [3] 4.29% | outcome [4] | outcome [5] | Potency [6] | outcome [7] | Potency [8] | Potency [9]

CC1(C)OC[C@@H](COC(=O)CCc2ccc(OC[C@@H](O)CNCCNC(=O)N3CCOCC3)cc2)O1
inactive: Potency [1] | outcome [2] | max response [3] 4.31% | outcome [4] | outcome [5] | Potency [6] | outcome [7] | Potency [8] | Potency [9] | outcome [10]

Cc1ccc(-c2ccccc2C#N)cc1
inactive: Potency [1] | outcome [2] | max response [3] 1.26% | outcome [4] | outcome [5] | Potency [6] | outcome [7] | Potency [8] | Potency [9] | outcome [10]

CO/N=C(\C(=O)N[C@@H]1C(=O)N2C(C(=O)O)=C(CSc3nc(=O)c(O)nn3C)CS[C@H]12)c1csc(N)n1
inactive: Potency [1] | outcome [2] | max response [3] 11.9% | outcome [4] | outcome [5] | Potency [6] | outcome [7] | Potency [8] | Potency [9] | outcome [10]

CNCC(O)c1ccc(O)c(O)c1 (stereo unspecified)
inactive: Potency [1] | outcome [2] | max response [3] 0.68% | outcome [4] | outcome [5] | Potency [6] | outcome [7] | Potency [8] | Potency [9] | outcome [10]
